In PubChem BioAssay AID623868 (Vanderbilt High Throughput Screening Facility, 2012):
Out of some 2,100 compounds screened, about 760 (36%) were called active. The list is a sample of the results. Values without a mark were called inactive.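 Rule for the calls: active = thallium-flux fluorescence traces judged by eye to show enhanced or reduced glutamate response, manual score 1 or -1, so both directions (some results past the limit were not filed as active); inactive = the rest, including fluorescent or raised-baseline compounds.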

Experiment: thallium influx changes without GIRK channels – cell-based, HEK-293 rmGlu8, no GIRK, thallium flux, counter-screen for GIRK activator project, confirmation (AID 623868);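 note: extra codes mark interference with 3 for fluorescent and 4 for baseline rise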
Conditions: thallium flux fluorescence, at 10 µM, actives lie on both sides, codes: 1 enhancer, -1 blocker, 0 none, thallium stimulus containing EC20 glutamate

| SMILES | manual score |
| --- | --- |
| O=C(NNS(=O)(=O)c1ccccc1F)c1cccc(S(=O)(=O)N2CCOCC2)c1 | 0 |
| CN1CCN(Cc2cccc(Oc3ccc(Cl)cc3)c2)CC1 | 0 |
| N#CC1=C(N)Oc2n[nH]c(-c3cccs3)c2C1c1ccoc1 (stereo unspecified) | 0 |
| O=[n+]1cc(-c2ccccc2)n([O-])c2c1CCC2 | 0 |
| Cc1cc(NC(=O)Nc2ccccc2)n(-c2ccccc2)n1 | 0 |
| COc1ccc(C2=Nn3c(nnc3C3CCCCC3)SC2)cc1OC | -1 (active) |
| COC(=O)c1ccc(NC(=O)C23CC4CC(C2)CC(n2cncn2)(C4)C3)cc1 | 0 |
| O=C(O)c1cnc(-c2ccccc2)nc1Sc1ccccc1Cl | 0 |
| Cc1cc(C)nc(N2CCCC(C(=O)NCCc3ccc(F)cc3)C2)n1 (stereo unspecified) | 0 |
| O=C(CSc1nnc(-c2c[nH]c3ccccc23)n1-c1ccc(F)cc1)NCc1ccco1 | -1 (active) |
| O=C(NNC(=O)c1cccs1)Nc1cccc(Cl)c1 | 0 |
| CCCCn1c(-c2csc(C(C)C)c2)n[nH]c1=S | 1 (active) |
| CC(Nc1ccc(Br)cn1)c1cc(Cl)ccc1O (stereo unspecified) | 0 |
| O=c1c2cc(Br)ccc2nc(-c2cccc(C(F)(F)F)c2)n1O | 1 (active) |
| COc1cc(OC)cc(C(=O)Nc2nc(-c3ccccc3)c(-c3ccccc3)o2)c1 | 1 (active) |
| CC(C)(C)CC(=O)Nc1ccc(C(N)=O)cc1 | 0 |

| SMILES | manual score |
| --- | --- |
| CN(C)C(=O)CSc1cccc2cccnc12 | 0 |
| O=C(CCN1C(=O)COc2ccccc21)NCCCN1CCc2ccccc2C1 | 0 |
| Cc1ccccc1CNS(=O)(=O)c1ccc2c(c1)OCCO2 | 0 |
| C=C(C)CNC(=S)N/N=C(\C)c1ccc(Cl)s1 | 1 (active) |
| Cc1ccc(C(=O)NNC(=S)Nc2cccc3ccccc23)s1 | 1 (active) |
| C=CCNCc1cccn1-c1sc2c(c1C#N)CCCC2 | 0 |
| C=CCN(CC=C)C(=S)NC(=O)c1ccc(C)c(Br)c1 | 1 (active) |
| CC(C)C1Cc2c(sc3[nH]c(=S)n(Cc4ccccc4)c(=O)c23)CO1 (stereo unspecified) | 1 (active) |
| N#Cc1nc(COc2ccccc2)oc1N1CCN(c2cccc(Cl)c2)CC1 | 0 |
| COc1cc(C(=S)N2CCCC2)cc(OC)c1OS(=O)(=O)c1ccc(NC(C)=O)cc1 | -1 (active) |
| O=C(Nc1nnc(-c2ccccc2F)s1)C1CCCO1 (stereo unspecified) | 0 |
| CSc1ccc(S(=O)(=O)NCc2ccccc2Cl)cc1 | 0 |
| CCc1c(C)c(C#N)c2nc3ccccc3n2c1NCc1ccco1 | -1 (active) |
| S=C(Nc1cccc(Cl)c1)Nc1cccc2cnccc12 | 0 |
| O=C(CSc1nnc2ccccn12)Nc1nsc(-c2ccccc2)n1 | 0 |
